Assay [1] has as its target Thyrotropin receptor (Homo sapiens) (UniProt P16473). As to the kind of experiment: qHTS assay to identify small molecule antagonists of the thyroid stimulating hormone receptor (TSHR) signaling pathway (AID 1259385; calls by dose curve; also: nearly all actives have a fitted effect of over 20% in size). In outline:
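TSHR-HEK293 cells (800/well) plated 18 h, then compounds with Ro20-1724 and TSH at 1.5 ng/mL final, 30 min at room temperature. cAMP quantified by HTRF (cAMP-d2/anti-cAMP-cryptate, 1 h); 15 concentrations in triplicate.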
Background: In qHTS, concentration-response curves come from the screen itself.

The nature of assay [2]: qHTS assay to identify small molecule agonists of the estrogen receptor alpha (ER-alpha) signaling pathway in the presence of an antagonist - cell viability counter screen (AID 1259386).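 Also: cells exposed to compounds for 22 h at 37 °C before the viability read; nearly all actives have a fitted effect of over 30% in size.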 Also: potency is read from the fitted curve at half-maximal effect. In outline: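 ICI-182,780 at 10.0nM final accompanies the compound titration (15 concentrations, 22hr, 37C) on VM7Luc4E2 cells. The CellTiter-Fluor fluorescence readout runs in the same wells as the luciferase assay.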

The target in assay [3] is Progesterone receptor (Homo sapiens) (UniProt P06401). In words: qHTS assay to identify small molecule agonists of the progesterone receptor (PR) signaling pathway (AID 1346784; calls by dose curve; also: nearly all actives have a fitted effect of over 30% in size). In outline:
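HEK 293T PR-UAS-bla reporter cells, 2% charcoal-stripped FBS; 6 hr settle at 37C/5% CO2, compound (DMSO) 16 hr, LiveBLAzer B/G FRET substrate 2 hr RT, fluorescence intensity read.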

Assay [4] shares this target. In words: qHTS assay to identify small molecule antagonists of the progesterone receptor (PR) signaling pathway (AID 1346795; active = well fitted inhibition curve with a large enough effect in the signal ratio in the repeat runs, not every such curve was filed as active; the % refers to the signal ratio; also: potency is read from the fitted curve at half-maximal effect). Summed up:
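Beta-lactamase reporter, HEK293T PR-UAS-bla line; 2% charcoal-stripped FBS; 6 hr pre-incubation, 37C/5% CO2. Compound + R5020 1 nM final, 16 hr. LiveBLAzer B/G FRET substrate, 2 hr RT; fluorescence intensity read.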

Assay [5] in a line: qHTS assay to identify small molecule antagonists of the progesterone receptor (PR) signaling pathway - cell viability counter screen (AID 1346798). Also: series mostly up to about 92 µM; nearly all actives have a fitted effect of over 50% in size. In outline: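 Luminescence readout (CellTiter-Glo, 30 min, RT) of viability in PR-UAS-bla HEK293T cells exposed to compound and R5020 agonist for 16 hr at 37C, 5% CO2; run in the same wells as the beta-lactamase reporter read.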

Assay [6] is described as follows: qHTS assay to identify small molecule agonists of the progesterone receptor (PR) signaling pathway - cell viability counter screen (AID 1346799; calls by dose curve; also: nearly all actives have a fitted effect of over 45% in size). In outline:
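HEK293T PR-UAS-bla, 3,000 cells/well, 2% charcoal-stripped FBS; 6 h settle, compound 16 h at 37C/5% CO2; LiveBLAzer 2 h RT, then CellTiter-Glo 30 min RT, luminescence read.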

A short description of assay [7]: qHTS assay to identify small molecule antagonists of the TGF-beta/Smad signaling pathway - cell viability counter screen (AID 1346824). Also: nearly all actives have a fitted effect of over 50% in size. Summed up:
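SBE-bla HEK 293T cells, incubated overnight, then compound plus 0.25 ng/mL TGF-beta1 (stock added) for 5 hr at 37 C. Viability was read in the same wells by CellTiter-Glo luminescence after 30 min at room temperature.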

Assay [8] can be described thus: qHTS assay to identify small molecule agonists of the TGF-beta/Smad signaling pathway - cell viability counter screen (AID 1346829). Also: top concentration of the series differs between compounds; nearly all actives have a fitted effect of over 45% in size. Summed up:
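Compound-treated SBE-bla HEK 293T cells (5 hr, 37 C) were assessed for viability with CellTiter-Glo in parallel with the reporter read.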

The nature of assay [9]: qHTS assay to identify small molecule agonists of the TGF-beta/Smad signaling pathway (AID 1346859; active = well fitted activation curve with a large enough effect in the signal ratio in the repeat runs, not every such curve was filed as active; the % refers to the signal ratio; also: series mostly up to about 77 µM). In outline:
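Read-out: fluorescence at 460 and 530 nm (405 nm excitation) after a 2 hr room-temperature incubation with beta-lactamase FRET substrate. SBE-bla HEK 293T cells had been treated with test compounds for 5 hr at 37 C.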

The target of assay [10] is Thyrotropin-releasing hormone receptor (Homo sapiens) (UniProt P34981). In words: qHTS assay to identify small molecule antagonists of the thyrotropin-releasing hormone receptor (TRHR) signaling pathway (AID 1346877; active = well fitted inhibition curve with a large enough effect in the repeat runs, not every such curve was filed as active; also: series mostly up to about 51 µM). Summed up: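 Screening used HEK293 cells engineered with TRHR, with a brief 5 min room-temperature compound exposure preceding addition of TRH to 1 nM. The read-out was kinetic calcium-dye fluorescence, concentration-response from 15 doses in triplicate.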

Assay [11] shares this target. In words: qHTS assay to identify small molecule agonists of the thyrotropin-releasing hormone receptor (TRHR) signaling pathway (AID 1346891; calls by dose curve;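 also: HEK293 cells expressing TRHR with calcium dye readout; series mostly up to about 58 µM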). In outline: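 HEK293/TRHR cells, 1500 per well, 18 h 37 °C; Ca dye 2 h 37 °C; pin-tool compound addition (agonist mode); kinetic fluorescence 3 min, 1 s reads; 15 concentrations, triplicate.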
A short description of assay [12]: Human pregnane X receptor (PXR) small molecule agonists, qHTS cell viability counter screen (AID 1346977). Also: nearly all actives have a fitted effect of over 50% in size. Also: potency is read from the fitted curve at half-maximal effect. In outline:
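Fluorescence read-out (CellTiter-Fluor) of viability in PXR-Luc HepG2 cells, multiplexed with the luciferase agonist read. Compounds in DMSO added after 5hr plating; 24hr total exposure at 37C, 5% CO2.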

Assay [13] in a line: Caspase-3/7 induction in CHO-K1 cells by small molecules, qHTS cell viability counter screen (AID 1346979). Also: nearly all actives have a fitted effect of over 35% in size. Also: potency is read from the fitted curve at half-maximal effect. In outline: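 CHO-K1 wt, 1,500 cells/well; 5hr pre-incubation 37C/5% CO2; compound pin transfer (DMSO); 16hr exposure; CellTiter-Fluor added, 1hr, fluorescence read.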
A short description of assay [14]: Caspase-3/7 induction in CHO-K1 cells by small molecules, qHTS assay (AID 1346980). Also: nearly all actives have a fitted effect of over 15% in size. In outline: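 Wild-type CHO-K1 cells exposed to compounds for 17hr at 37 C, 5% CO2. Caspase-3/7 activity then measured by Caspase-Glo 3/7 luminescence after 30min at room temperature.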
Assay [15] is described as follows: Caspase-3/7 induction in HepG2 cells by small molecules, qHTS cell viability counter screen (AID 1346981). Also: nearly all actives have a fitted effect of over 30% in size. Also: potency is read from the fitted curve at half-maximal effect. In outline: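 Multiplexed with the caspase-3/7 assay: HepG2 cells, 16 hr compound treatment, CellTiter-Fluor viability detection by fluorescence.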
Assay [16] concerns the target Nuclear receptor subfamily 1 group I member 2 (Homo sapiens) (UniProt O75469). In words: Human pregnane X receptor (PXR) small molecule agonists, qHTS assay (AID 1346982). Also: nearly all actives have a fitted effect of over 35% in size. Also: potency is read from the fitted curve at half-maximal effect. In outline:
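We seeded PXR-Luc HepG2 cells in assay medium containing 5% charcoal-stripped FBS, added compounds 5 hr later, incubated 24 hr, and read luminescence with ONE-Glo reagent.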

The nature of assay [17]: Caspase-3/7 induction in HepG2 cells by small molecules, qHTS assay (AID 1346978). Also: nearly all actives have a fitted effect of over 15% in size. In outline:
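Wild-type HepG2 cells, 2,000/well, settled 5 hr at 37 C and 5% CO2, then compound-treated for 17 hr; caspase-3/7 activity read by luminescent Caspase-Glo 3/7 after 30 min at room temperature.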

The target in assay [18] is Nuclear receptor subfamily 1 group I member 2 (Rattus norvegicus) (UniProt Q9R1A7). As to the kind of experiment: Rat pregnane X receptor (rPXR) activation by small molecules, qHTS assay (AID 1346983). Also: nearly all actives have a fitted effect of over 20% in size. The settings on record: rPXR luciferase reporter cells, One-Glo luminescence, 24 h; stronger effect = higher value. In outline: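 Cell-based rPXR activation assay: rPXR cells, 2,000 per well, rested 5hr at 37 C, then exposed to compounds in DMSO for 24 hr at 37 C. Luciferase activity read by One-Glo luminescence after 30 min at room temperature.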

In assay [19] the target is Nuclear receptor subfamily 1 group I member 2 (Homo sapiens) (UniProt O75469). In words: CYP3A4 induction through human pregnane X receptor (PXR) by small molecules, qHTS assay (AID 1346984). Also: nearly all actives have a fitted effect of over 40% in size. In outline:
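qHTS, concentration-response format: HepG2 DPX-2 line, PXR/CYP3A4-luc. Exposure 24 h, 37C. Substrate Luciferin-IPA 3uM final, 3 h. Detection One-Glo, 30 min RT.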

Assay [20] shares this target. In words: Human pregnane X receptor (PXR) activation by small molecules, qHTS assay (AID 1346985). Also: nearly all actives have a fitted effect of over 40% in size. In outline:
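DPX-2 cells (HepG2 co-transfected with a PXR response element and a CYP3A4-promoter luciferase construct) were seeded at 2,000 per well, rested 5 hr at 37C, then exposed to DMSO-dissolved compounds for 24 hr. Activation was read as luciferase luminescence.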

“And” between values parts separate entries of the source, which are not always exact repeats. Equal entries are not always repeated. Results filed as inconclusive are left out. Some compounds were tested as several samples or in several runs, with calls that do not always agree. The source made the active and inactive calls. Unless noted, calls follow the shape of the dose curve; as a rule, active = well fitted curve in the direction sought with a large enough effect in the repeat runs; inconclusive = weak or mixed curves; inactive = no such curve, though single readings can be large; an effect the other way counts as inactive or inconclusive.
% is scaled to controls: 0 for no effect and ±100 for the full control effect.

Sequence of Thyrotropin-releasing hormone receptor (Homo sapiens) (P34981 whole entry, looked up): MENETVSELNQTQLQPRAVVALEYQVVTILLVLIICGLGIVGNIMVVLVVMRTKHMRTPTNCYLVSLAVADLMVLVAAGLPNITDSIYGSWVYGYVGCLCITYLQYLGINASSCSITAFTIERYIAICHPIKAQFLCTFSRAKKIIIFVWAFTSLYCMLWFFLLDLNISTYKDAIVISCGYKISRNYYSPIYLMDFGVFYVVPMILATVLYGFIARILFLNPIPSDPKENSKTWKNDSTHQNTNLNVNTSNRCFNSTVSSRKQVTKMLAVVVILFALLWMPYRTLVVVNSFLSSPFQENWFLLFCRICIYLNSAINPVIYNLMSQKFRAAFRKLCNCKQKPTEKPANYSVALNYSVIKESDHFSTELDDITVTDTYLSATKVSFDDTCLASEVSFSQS
Sequence of Nuclear receptor subfamily 1 group I member 2 (Homo sapiens) (O75469 whole entry, looked up): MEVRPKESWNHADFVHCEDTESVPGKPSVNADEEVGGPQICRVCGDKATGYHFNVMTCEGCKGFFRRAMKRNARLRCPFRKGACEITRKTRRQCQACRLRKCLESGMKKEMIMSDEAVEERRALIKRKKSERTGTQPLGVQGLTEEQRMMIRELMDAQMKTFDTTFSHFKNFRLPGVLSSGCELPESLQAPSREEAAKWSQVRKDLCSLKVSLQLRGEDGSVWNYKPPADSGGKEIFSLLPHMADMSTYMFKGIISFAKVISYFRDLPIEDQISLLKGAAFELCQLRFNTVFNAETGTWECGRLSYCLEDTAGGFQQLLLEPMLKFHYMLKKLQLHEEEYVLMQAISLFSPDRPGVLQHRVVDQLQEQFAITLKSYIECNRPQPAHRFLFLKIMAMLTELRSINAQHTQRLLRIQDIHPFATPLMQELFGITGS
Sequence of Thyrotropin receptor (Homo sapiens) (P16473 whole entry, looked up): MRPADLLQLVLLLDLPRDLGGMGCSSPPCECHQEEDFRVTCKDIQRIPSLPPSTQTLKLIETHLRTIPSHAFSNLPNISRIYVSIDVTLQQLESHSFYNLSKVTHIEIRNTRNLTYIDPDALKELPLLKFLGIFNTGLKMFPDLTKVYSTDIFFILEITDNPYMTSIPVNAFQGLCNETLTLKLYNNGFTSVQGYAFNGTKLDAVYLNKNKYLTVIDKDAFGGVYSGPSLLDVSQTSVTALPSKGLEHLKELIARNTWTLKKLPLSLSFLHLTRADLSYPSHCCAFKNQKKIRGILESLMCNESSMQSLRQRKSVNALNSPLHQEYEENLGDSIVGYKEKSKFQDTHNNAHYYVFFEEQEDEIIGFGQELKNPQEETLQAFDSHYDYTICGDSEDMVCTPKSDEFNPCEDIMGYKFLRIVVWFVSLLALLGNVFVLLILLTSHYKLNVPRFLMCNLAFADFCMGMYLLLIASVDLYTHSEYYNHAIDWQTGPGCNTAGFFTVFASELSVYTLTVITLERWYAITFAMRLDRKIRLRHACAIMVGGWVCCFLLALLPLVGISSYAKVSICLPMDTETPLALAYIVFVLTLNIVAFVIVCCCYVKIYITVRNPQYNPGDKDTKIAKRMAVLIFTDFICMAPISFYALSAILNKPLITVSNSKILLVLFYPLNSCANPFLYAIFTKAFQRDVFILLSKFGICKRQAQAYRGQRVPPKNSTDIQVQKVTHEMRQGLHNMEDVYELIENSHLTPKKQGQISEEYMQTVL
Sequence of Progesterone receptor (Homo sapiens) (P06401 whole entry, looked up): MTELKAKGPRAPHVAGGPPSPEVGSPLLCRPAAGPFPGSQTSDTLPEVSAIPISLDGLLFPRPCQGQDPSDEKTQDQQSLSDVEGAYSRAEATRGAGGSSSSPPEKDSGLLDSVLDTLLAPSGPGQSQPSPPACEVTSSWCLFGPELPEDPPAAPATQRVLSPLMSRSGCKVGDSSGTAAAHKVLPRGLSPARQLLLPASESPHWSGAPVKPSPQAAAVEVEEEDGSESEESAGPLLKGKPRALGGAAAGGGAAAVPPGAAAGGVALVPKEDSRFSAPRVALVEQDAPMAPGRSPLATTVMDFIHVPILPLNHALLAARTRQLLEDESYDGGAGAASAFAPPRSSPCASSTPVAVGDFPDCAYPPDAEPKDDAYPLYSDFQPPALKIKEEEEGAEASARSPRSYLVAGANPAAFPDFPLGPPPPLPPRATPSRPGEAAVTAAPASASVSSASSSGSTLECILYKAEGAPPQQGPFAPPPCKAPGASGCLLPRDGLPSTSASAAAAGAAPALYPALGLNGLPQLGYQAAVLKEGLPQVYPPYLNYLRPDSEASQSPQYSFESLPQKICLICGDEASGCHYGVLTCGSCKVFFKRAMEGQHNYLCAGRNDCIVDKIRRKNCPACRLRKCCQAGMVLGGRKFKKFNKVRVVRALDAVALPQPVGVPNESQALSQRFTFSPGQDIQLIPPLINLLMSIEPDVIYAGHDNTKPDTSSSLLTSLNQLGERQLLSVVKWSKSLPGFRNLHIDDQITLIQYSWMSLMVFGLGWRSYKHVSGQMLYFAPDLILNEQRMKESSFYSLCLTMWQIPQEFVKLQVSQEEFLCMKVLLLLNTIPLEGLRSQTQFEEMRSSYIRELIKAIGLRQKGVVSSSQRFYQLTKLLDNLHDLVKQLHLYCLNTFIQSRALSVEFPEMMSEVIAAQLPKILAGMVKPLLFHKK
Sequence of Nuclear receptor subfamily 1 group I member 2 (Rattus norvegicus) (Q9R1A7 whole entry, looked up): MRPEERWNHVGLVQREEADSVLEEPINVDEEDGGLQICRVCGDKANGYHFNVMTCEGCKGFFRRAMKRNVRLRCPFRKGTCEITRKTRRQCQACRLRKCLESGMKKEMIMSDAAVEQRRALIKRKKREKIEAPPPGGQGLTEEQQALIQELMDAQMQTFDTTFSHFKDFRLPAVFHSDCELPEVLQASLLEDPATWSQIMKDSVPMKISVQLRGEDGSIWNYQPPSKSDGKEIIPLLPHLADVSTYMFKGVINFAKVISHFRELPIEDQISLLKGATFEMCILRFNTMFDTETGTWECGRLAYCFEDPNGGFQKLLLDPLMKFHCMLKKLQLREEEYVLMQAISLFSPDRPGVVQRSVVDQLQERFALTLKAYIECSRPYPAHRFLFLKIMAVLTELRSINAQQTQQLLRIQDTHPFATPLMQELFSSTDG

As to `CCCCN(CCCC)N=O`, the outcome in assay [1] and in assay [9] was inactive. Also, the Potency entry in assay [2], in assay [3], in [4], in assay [5], in assay [6] and in [7] was “inactive” in each case. Further, the Potency result in [8], in [10], in assay [11], in assay [12], in [13] and in [14] was “inactive” in each case. The Potency result in [15] and in assay [16] was “inactive” in each case.

On to `CN(C)c1ccc(C(=O)c2ccc(N(C)C)cc2)cc1`, for which the call in assay [1] and in [9] was inactive. Further, the Potency in assay [4] was 27.3 µM (active); in assay [12], 54.5 µM (active); in assay [13], 24.3 µM (active); in assay [16] it was 48.1 µM (active) and 17.2 µM (active). Further, the Potency entry in assay [6], in assay [7], in assay [8], in assay [10], in assay [11] and in assay [14] was “inactive” throughout.

Take `CCC(C)c1cc([N+](=O)[O-])cc([N+](=O)[O-])c1O` (centres undefined): the compound was called inactive in assay [1] and in assay [9]. Further, the Potency result in [2] is “inactive and 24.3 µM (active)”; in [12] it was “inactive and 8.63 µM (active)”; in assay [13], “inactive and 15.4 µM (active)”; in [15], “inactive and 17.2 µM (active)”; in assay [16], “inactive and 27.3 µM (active)”. For the same compound, the Potency entry in assay [4], in [5], in assay [6], in [7], in [8] and in assay [17] was “inactive” in each case. In assay [14], the Potency entry was “inactive”.

Regarding `CCN(CC)C(=O)SCc1ccc(Cl)cc1`, the Potency entry in assay [2], in assay [5], in assay [6], in assay [7], in [8] and in [10] was “inactive” each time. The Potency result in assay [11], in assay [12], in [17], in assay [13], in [14] and in assay [15] was “inactive” throughout. Also, the Potency is 25.1 µM (active) and 27.3 µM (active) in [4]; 56.1 µM (active) in assay [16]. Besides, the compound was classed as inactive in assay [9].

Regarding `CCN(CC)N=O`, the outcome in [1] and in assay [9] was inactive. In addition, the Potency result in assay [2], in [4], in [5], in assay [6], in assay [7] and in assay [8] was “inactive” in each case. Further, the Potency entry in [10], in [11], in [12], in [13], in [14] and in assay [16] was “inactive” throughout.

For `CC(C)(C)c1ccccc1O`, the Potency result in [2], in assay [3], in assay [4], in assay [5], in assay [6] and in [7] was “inactive” each time. Moreover, the Potency entry in assay [8], in assay [10], in [11], in assay [12], in assay [13] and in [14] was “inactive” in each case. Moreover, the Potency entry in assay [15] and in assay [16] was “inactive” each time. Also, in assay [9], the result was inactive.

Take `O=C(O)CC[N+](=O)[O-]`: the Potency result in assay [2], in [4], in assay [5], in assay [6], in assay [7] and in assay [8] was “inactive” throughout. In addition, the Potency result in assay [12], in assay [17], in [13], in assay [14], in assay [15] and in [16] was “inactive” throughout. The compound was classed as inactive in assay [9].

With `O=c1oc2ccccc2c(O)c1C(CC(O)c1ccc(-c2ccc(Br)cc2)cc1)c1ccccc1` (centres undefined), the Potency entry in assay [2], in assay [3], in [7], in assay [8], in [10] and in [11] was “inactive” each time. Also, the Potency result in [12], in assay [17], in assay [13], in [14], in assay [15] and in assay [16] was “inactive” throughout. Besides, in [18], the max activation was -5.73% (inactive). Moreover, the outcome in assay [19] and in [20] was inactive.

The values are drawn from PubChem BioAssay (Tox21).
